# Measured values reported in PubChem BioAssay (NCATS).
# Records with an inconclusive call do not appear. A call without a number means that no potency is given here. Active and inactive are the calls of the source. Unless noted, calls come from the whole dose curve; as a rule, active = well fitted curve in the direction sought with a large enough effect; inconclusive = small, poorly fitted or top-dose-only effect, or another doubt; inactive = no such curve, though single readings can be large; an effect the other way counts as inactive or inconclusive.
# Assays:
# [1] = test system: Zika virus NS2B-NS3 protease; assay: Primary screen GU AMC qHTS for Zika virus inhibitors (AID 1347154); note: nearly all actives have a fitted effect of over 70% in size
# Summary of the method: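 Unlinked Zika NS2B hydrophilic domain/NS3 protease domain noncovalent complex (25 nM final) in 10 mM Tris-HCl pH 8.0, 0.01% Tween 20, with AMC peptide substrate. Fluorescence (ex 340, em 450 nm) change over 15 min, room temperature; percent inhibition fitted to 4-parameter Hill equation.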
# [2] = Primary qHTS for small molecule stabilizers of the endoplasmic reticulum resident proteome: Secreted ER Calcium Modulated Protein (SERCaMP) assay (AID 1508630)
# Summary of the method: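 The SH-SY5Y reporter protocol was run at 3 concentrations up to 38.3 uM (primary) or 11 concentrations (follow-up): 16 h compound, 100 nM thapsigargin for 4 h, then extracellular luciferase luminescence.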
# [3] = qHTS Assay for Lipid Storage Modulators (AID 1519; calls by dose curve); conditions: Drosophila S3 cells, BODIPY lipid droplet/cell ratio, laser cytometry, cells loaded with oleic acid
# Summary of the method: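 Cells seeded at 5,000 per well were treated with compounds over a concentration series and loaded with oleic acid (400 uM, as added). Lipid droplet fluorescence (488 nm excitation, 500-530 nm channel) was read by laser-scanning cytometry and normalized to 20 uM Triacsin C.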
# [4] = biological target: DNA repair nuclease/redox regulator APEX1 (Homo sapiens) (UniProt P27695); assay: qHTS Validation Assay for Inhibitors of the Human Apurinic/apyrimidinic Endonuclease 1 (APE1) (AID 1705;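 note: TAMRA fluorescence gain over two minutes as APE1 cuts a quenched THF abasic duplex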)
# Sequence of DNA repair nuclease/redox regulator APEX1 (Homo sapiens) (P27695 whole entry, looked up): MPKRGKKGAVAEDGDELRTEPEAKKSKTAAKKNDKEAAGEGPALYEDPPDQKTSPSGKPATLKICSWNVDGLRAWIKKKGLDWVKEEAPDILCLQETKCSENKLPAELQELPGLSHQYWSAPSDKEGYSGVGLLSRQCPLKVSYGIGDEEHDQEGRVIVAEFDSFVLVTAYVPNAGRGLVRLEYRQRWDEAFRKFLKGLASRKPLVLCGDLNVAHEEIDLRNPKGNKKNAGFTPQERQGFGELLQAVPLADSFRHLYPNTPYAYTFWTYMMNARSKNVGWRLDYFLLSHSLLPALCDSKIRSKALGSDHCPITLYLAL
# Summary of the method: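 Fluorogenic double-stranded THF abasic-site substrate (5'-TAMRA/3'-BHQ-2), 50 nM final. Enzyme preincubated with compound 15 min at room temperature, then substrate added. Kinetic fluorescence (ex 525/em 598 nm) read three times at 60 s intervals; activity taken as third-minus-first read difference.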
# [5] = Counterscreen for APE1 Inhibitors: Fluorescent Dye Displacement Validation Assay (AID 1707)
# Summary of the method: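 Signal: ThO fluorescence (ex 480 nm/em 540 nm) on binding 50 nM dsDNA; displacement by test compound reduces it. Conditions: 250 nM dye, 50 mM Tris-HCl pH7.5, 2 mM MgCl2, 50mM NaCl, 0.01% Tween-20.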
# [6] = biological target: Endonuclease 4 (Escherichia coli (strain K12)) (UniProt P0A6C1); assay: Counterscreen for APE1 Inhibitors: qHTS Validation Assay for Inhibitors of Endonuclease IV (AID 1708)
# Summary of the method: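 Enzyme (2 nM) + compound, 15 min RT; add 50 nM TAMRA/BHQ-2 THF-site dsDNA; kinetic read ex525/em598, 3 reads/60 s; activity = read 3 − read 1. Buffer Tris pH 7.5, 50 mM NaCl, 2 mM MgCl2, DTT, Tween-20.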
# [7] = qHTS for differential inhibitors of proliferation of Plasmodium falciparum line 7G8 (AID 1815);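 note: potency is the fitted concentration of half-maximal effect; parasite growth measured after three days of incubation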
# [8] = qHTS for differential inhibitors of proliferation of Plasmodium falciparum line GB4 (AID 1816); conditions: Potency: Plasmodium falciparum GB4 proliferation inhibition;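 note: potency is the fitted concentration of half-maximal effect; parasite growth measured after 72 h incubation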
# [9] = qHTS for differential inhibitors of proliferation of Plasmodium falciparum line 3D7 (AID 1876); note: potency is the fitted concentration of half-maximal effect
# [10] = qHTS for differential inhibitors of proliferation of Plasmodium falciparum line W2 (AID 1883); conditions: Potency: Plasmodium falciparum W2 proliferation inhibition;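 note: potency is the fitted concentration of half-maximal effect; parasites grown with compound for 72 h before lysis and staining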
# [11] = qHTS for differential inhibitors of proliferation of Plasmodium falciparum line HB3 (AID 1886); conditions: Potency: Plasmodium falciparum HB3 proliferation inhibition;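 note: potency is the fitted concentration of half-maximal effect; parasites grown with compound for 72 h before SYBR Green readout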
# [12] = qHTS Assay for Modulators of Human Peripheral Myelin Protein 22 (PMP22) Expression/Activity (AID 1967; active = well fitted curve in the direction sought with a large enough effect in the signal ratio; the % refers to the signal ratio)
# Summary of the method: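 Mouse MSC80 Schwann cells carrying Pmp22 promoter–green click beetle luciferase plus EF-alpha–red luciferase control, dosed 24 h at 37 °C. Dual-filter luminescence, overlap-corrected; %Activity from green/red ratio normalised to untreated cells, concentration-response curves fitted.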
# [13] = biological target: Ferritin light chain (Equus caballus) (UniProt P02791); assay: qHTS Validation Assay for Identification of Novel General Anesthetics (AID 2323)
# Sequence of Ferritin light chain (Equus caballus) (P02791 2-175 limits assumed): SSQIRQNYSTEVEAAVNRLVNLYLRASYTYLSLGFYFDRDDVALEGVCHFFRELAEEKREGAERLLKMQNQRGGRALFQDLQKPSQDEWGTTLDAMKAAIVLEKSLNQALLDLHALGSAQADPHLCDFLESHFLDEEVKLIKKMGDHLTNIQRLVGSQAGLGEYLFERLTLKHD
# Summary of the method: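 Horse-spleen apoferritin (10 uM) in PBS with 50% saturated 1-aminoanthracene; compounds pin-transferred, 10 min at room temperature. Fluorescence read at 380/535 nm, normalized to free 1-AMA and 1-AMA/apoferritin values; four-parameter Hill fit.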
# [14] = biological target: ATP-dependent DNA helicase Q1 (Homo sapiens) (UniProt P46063); assay: qHTS Validation Assay for Inhibitors of RecQ-Like Dna Helicase 1 (RECQ1) (AID 2353)
# Sequence of ATP-dependent DNA helicase Q1 (Homo sapiens) (P46063 whole entry, looked up): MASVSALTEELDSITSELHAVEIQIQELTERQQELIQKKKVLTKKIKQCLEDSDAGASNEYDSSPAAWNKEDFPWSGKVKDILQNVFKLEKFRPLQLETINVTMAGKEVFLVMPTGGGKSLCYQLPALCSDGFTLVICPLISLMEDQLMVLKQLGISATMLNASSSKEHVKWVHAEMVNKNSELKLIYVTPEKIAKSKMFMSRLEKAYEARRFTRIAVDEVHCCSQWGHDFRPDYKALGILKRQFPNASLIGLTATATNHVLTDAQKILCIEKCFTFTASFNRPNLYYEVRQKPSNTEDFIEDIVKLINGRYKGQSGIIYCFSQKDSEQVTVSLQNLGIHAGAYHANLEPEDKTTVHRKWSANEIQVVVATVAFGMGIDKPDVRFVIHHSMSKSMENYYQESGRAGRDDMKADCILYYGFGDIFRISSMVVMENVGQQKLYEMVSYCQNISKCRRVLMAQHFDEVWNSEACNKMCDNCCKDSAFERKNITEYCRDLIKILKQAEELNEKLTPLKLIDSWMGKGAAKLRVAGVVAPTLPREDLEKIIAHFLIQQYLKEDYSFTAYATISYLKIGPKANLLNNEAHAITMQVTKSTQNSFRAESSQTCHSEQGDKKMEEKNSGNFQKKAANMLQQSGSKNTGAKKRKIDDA
# Summary of the method: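 RECQ1T1 50 nM; forked duplex (20 bp + 30-nt ss tails) 200 nM, ATP 2 mM final; pH 8.0, 2 mM MgCl2, 2.5 ug/ml poly(dI-dC); 15 min compound preincubation; discontinuous kinetic read over 2 h at RT.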
# [15] = Validation screen for inhibitors of Lassa infection (AID 463096; calls by dose curve)
# [16] = Validation screen for small molecules that induce DNA re-replication in MCF 10A normal breast cells (AID 463097); note: nearly all actives have a fitted effect of over 60% in size
# Summary of the method: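 MCF 10A cells exposed to compound 48 hr at 37 C, 5% CO2, then Hoechst-stained 40 min. Laser-scanning imaging of nuclear DNA content (405 nm ex, 500-530 nm em); re-replication scored as rise in nuclei with elevated fluorescence intensity.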
# [17] = biological target: M-phase phosphoprotein 8 (Homo sapiens) (UniProt Q99549); assay: qHTS Validation Assay for Inhibitors for MPP8 Chromodomain Interactions with Methylated Histone Tails (AID 488949); note: top concentration of the series differs between compounds; nearly all actives have a fitted effect of over 55% in size
# Sequence of M-phase phosphoprotein 8 (Homo sapiens) (Q99549 whole entry, looked up): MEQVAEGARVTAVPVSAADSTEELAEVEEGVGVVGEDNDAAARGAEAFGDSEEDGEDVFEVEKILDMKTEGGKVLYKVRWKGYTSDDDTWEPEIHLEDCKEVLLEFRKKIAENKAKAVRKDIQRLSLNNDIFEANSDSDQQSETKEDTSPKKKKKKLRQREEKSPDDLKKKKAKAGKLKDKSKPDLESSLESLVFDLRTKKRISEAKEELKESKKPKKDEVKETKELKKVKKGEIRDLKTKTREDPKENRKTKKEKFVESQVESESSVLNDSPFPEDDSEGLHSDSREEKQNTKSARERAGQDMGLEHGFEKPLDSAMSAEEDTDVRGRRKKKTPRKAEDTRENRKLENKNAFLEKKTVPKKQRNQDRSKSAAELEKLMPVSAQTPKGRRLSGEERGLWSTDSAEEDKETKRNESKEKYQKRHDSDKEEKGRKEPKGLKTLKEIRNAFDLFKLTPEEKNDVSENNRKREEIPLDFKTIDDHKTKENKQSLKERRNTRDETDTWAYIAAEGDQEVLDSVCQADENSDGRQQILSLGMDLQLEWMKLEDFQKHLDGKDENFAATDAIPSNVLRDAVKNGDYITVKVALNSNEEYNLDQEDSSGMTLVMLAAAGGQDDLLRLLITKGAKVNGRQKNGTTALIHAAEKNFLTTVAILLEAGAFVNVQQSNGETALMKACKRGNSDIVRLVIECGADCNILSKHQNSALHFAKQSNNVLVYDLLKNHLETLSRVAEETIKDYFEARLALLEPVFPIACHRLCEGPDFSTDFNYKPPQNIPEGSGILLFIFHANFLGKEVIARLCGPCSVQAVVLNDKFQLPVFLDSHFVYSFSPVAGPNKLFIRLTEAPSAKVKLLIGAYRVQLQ
# Summary of the method: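 MPP8 (50 nM) was pre-bound to 50 nM biotinylated H3(1-18)K9me3 peptide in PBS pH 7.4 with 0.01% Tween-20. Compounds were then added for 30 min at room temperature, and complex disruption was read by AlphaScreen with streptavidin donor and nickel-chelate acceptor beads.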
# [18] = biological target: Transient receptor potential cation channel subfamily V member 1 (Homo sapiens) (UniProt Q8NER1); assay: HTS Assay for Compounds that Act as Enhancers of the Vanilloid Receptor 1 (AID 488979)
# Sequence of Transient receptor potential cation channel subfamily V member 1 (Homo sapiens) (Q8NER1 whole entry, looked up): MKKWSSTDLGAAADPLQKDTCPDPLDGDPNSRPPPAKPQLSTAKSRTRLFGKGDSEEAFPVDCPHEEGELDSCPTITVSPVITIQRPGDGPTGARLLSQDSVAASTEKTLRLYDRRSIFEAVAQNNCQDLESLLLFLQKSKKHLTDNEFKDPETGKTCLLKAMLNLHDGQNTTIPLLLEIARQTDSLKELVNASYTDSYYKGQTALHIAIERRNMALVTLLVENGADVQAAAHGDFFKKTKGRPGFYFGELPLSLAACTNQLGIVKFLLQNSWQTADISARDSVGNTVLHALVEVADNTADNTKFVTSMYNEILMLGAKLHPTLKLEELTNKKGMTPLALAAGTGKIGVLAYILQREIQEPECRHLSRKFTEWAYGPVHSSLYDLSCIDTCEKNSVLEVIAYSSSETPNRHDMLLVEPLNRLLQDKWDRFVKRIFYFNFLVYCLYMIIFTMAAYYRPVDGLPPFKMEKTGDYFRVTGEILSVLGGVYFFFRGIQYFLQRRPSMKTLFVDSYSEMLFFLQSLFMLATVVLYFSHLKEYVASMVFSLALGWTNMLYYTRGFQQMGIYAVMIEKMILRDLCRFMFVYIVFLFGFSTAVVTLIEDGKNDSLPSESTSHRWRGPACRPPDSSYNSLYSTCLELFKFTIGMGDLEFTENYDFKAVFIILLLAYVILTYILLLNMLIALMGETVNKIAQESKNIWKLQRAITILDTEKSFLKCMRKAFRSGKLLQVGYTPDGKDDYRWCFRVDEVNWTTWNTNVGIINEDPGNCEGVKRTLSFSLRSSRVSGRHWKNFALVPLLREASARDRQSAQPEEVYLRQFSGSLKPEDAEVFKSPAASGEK
# Summary of the method: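 TRPV1-expressing cells loaded with Fluo-8 calcium dye; compounds added and calcium influx read kinetically for 3 min (agonist phase), then capsaicin at EC20 added and read 2 min more for enhancement. Fluorescence ex 480/em 520 nm.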
# [19] = biological target: Thyrotropin receptor (Homo sapiens) (UniProt P16473); assay: qHTS Assay for Antagonists of the Thyroid Stimulating Hormone Receptor (AID 488980)
# Summary of the method: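 TSHR-transfected HEK293 cells (2000/well) in HEPES-buffered HBSS with 70 uM RO 20-1724 were stimulated with 4 nM TSH (EC80, final) in the presence of compound. cAMP was measured by HTRF competition after lysis and 30 min at RT.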
# [20] = biological target: Thyrotropin-releasing hormone receptor (Homo sapiens) (UniProt P34981); assay: qHTS for Small Molecule Agonists and Allosteric Enhancers of Human TRH Receptor: Validation Screen for Agonists (AID 493127;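 active = calcium activation more than 3 SD above the typical response in the agonist read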;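 note: intracellular calcium rise by fluo-8 fluorescence before TRH EC20 addition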); conditions: TRH receptor agonist cell assay; at 2 µM; stronger effect = higher value
# Sequence of Thyrotropin-releasing hormone receptor (Homo sapiens) (P34981 whole entry, looked up): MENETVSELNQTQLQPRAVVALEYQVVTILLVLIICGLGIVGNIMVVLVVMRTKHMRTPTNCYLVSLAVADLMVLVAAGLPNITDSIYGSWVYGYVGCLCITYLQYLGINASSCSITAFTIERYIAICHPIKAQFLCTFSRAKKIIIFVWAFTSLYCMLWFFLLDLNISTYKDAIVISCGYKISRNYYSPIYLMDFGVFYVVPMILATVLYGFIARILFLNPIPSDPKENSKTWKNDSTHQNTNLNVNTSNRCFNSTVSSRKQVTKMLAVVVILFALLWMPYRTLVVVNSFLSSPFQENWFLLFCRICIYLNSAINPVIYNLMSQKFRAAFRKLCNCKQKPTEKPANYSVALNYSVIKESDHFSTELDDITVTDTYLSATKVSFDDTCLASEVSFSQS
# Summary of the method: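 Compounds are added by online pintool to dye-loaded TRHR cells while fluorescence is recorded every second. A rise in calcium signal during the agonist read marks activation; a later 10 nM TRH addition (EC20) serves the separate enhancer mode.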
# [21] = biological target: Galactokinase (Homo sapiens) (UniProt P51570); assay: qHTS Validation Assay for Inhibitors of Human Galactokinase (GALK) (AID 493189)
# Sequence of Galactokinase (Homo sapiens) (P51570 whole entry, looked up): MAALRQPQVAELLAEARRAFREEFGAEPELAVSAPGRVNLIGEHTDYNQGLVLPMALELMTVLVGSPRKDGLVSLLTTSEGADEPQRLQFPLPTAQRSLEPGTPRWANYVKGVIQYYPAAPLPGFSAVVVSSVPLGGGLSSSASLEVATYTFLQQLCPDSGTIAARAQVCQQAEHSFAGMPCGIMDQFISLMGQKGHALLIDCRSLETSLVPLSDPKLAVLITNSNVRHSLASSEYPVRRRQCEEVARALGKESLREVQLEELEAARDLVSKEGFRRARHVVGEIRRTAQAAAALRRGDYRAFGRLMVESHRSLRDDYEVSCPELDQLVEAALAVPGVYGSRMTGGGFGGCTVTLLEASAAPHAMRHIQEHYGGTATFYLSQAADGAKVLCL
# Summary of the method: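 GALK (5 nM) with 35 uM ATP and 100 uM galactose in HEPES pH 8.0 with MgCl2, NaCl, DTT and BSA. Reaction ran 1 h at room temperature. Residual ATP read by Kinase-Glo Plus luminescence.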
# [22] = Validation screen for small molecules that induce DNA re-replication in SW480 colon adenocarcinoma cells (AID 504364)
# Summary of the method: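 Image-based qHTS: compounds were incubated with SW480 cells for 48 hr, nuclei stained with Hoechst, and per-nucleus fluorescence intensity scanned to flag cells with excess DNA content.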
# [23] = biological target: Voltage-gated inwardly rectifying potassium channel KCNH2 (Homo sapiens) (UniProt Q12809); assay: qHTS Assay for Small Molecule Inhibitors of the Human hERG Channel Activity (AID 588834);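 note: top concentration of the series differs between compounds; lower thallium flux fluorescence means stronger hERG block; nearly all actives have a fitted effect of over 50% in size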
# Sequence of Voltage-gated inwardly rectifying potassium channel KCNH2 (Homo sapiens) (Q12809 whole entry, looked up): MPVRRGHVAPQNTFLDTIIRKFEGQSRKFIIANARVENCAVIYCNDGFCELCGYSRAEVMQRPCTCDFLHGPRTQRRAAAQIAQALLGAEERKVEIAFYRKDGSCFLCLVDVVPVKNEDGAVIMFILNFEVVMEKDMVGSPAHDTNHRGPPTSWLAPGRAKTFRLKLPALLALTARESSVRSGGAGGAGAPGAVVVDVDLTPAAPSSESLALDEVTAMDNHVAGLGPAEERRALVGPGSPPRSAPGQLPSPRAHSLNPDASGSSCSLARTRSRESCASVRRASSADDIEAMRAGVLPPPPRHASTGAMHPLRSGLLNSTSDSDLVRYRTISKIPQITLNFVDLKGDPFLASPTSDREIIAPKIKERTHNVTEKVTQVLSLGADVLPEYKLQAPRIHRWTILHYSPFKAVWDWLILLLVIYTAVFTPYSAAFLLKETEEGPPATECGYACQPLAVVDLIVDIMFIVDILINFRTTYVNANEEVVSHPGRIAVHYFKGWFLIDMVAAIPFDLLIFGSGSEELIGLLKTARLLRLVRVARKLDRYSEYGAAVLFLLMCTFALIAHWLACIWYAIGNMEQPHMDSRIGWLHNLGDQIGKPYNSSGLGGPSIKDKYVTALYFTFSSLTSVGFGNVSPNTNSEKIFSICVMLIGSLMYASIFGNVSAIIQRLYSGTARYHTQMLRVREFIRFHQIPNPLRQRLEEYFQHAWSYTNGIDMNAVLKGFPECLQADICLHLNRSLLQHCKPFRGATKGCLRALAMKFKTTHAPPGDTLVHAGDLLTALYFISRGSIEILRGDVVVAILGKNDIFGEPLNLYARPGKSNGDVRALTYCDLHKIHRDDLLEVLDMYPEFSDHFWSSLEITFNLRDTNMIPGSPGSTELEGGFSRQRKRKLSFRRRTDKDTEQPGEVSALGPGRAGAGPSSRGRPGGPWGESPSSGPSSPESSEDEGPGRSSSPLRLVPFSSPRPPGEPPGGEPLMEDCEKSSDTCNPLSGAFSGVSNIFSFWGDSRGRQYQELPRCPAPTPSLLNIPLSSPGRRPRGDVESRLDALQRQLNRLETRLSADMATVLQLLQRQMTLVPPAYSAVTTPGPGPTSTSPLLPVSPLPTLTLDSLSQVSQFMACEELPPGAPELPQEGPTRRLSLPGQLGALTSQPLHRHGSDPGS
# Summary of the method: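 Thallium serves as surrogate for K+ influx through BacMam-delivered hERG in U2OS cells. Compounds are added for about 10 minutes after dye loading; stimulation buffer then starts flux, monitored kinetically on FDSS.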
smiles,measurement,setting,value
O=C1CSC(c2ccccc2Cl)c2cc(Cl)ccc2N1 (configuration not stated),Potency,[1],inactive
same,Potency,[2],inactive
CC(O)C(C)OC(=O)[C@@H]1C[C@@H]2c3cccc4c3c(cn4C(C)C)C[C@H]2N(C)C1 (some centres not stated),"activity change, negative = inhibition",[3]; at 57.5 µM (top of the series),2.46% (inactive)
same,max response,[3]; measured here: cell count channel max response,-4.58%
same,max response,[3]; measured here: lipid channel max response,-0.261%
same,Potency,[4],inactive
same,Potency,[5],inactive
same,outcome,[6],inactive
same,Potency,[7],11.2 µM (active)
same,Potency,[8],12.6 µM (active)
same,Potency,[9],12.6 µM (active)
same,Potency,[10],7.94 µM (active)
same,Potency,[11],14.1 µM (active)
same,outcome,[12],inactive
same,outcome,[13],inactive
same,Potency,[14],inactive
same,Potency,[15],inactive
same,Potency,[16],inactive
same,Potency,[17],inactive
same,outcome,[18],inactive
same,outcome,[19],inactive
same,activation,[20],4% (inactive)
same,outcome,[21],inactive
same,Potency,[22],inactive
same,Potency,[23],inactive
same,Potency,[1],inactive
same,Potency,[2],inactive
